Test results reported in PubChem BioAssay (NCI).
The panel holds about 79,000 compounds, 15% with a hit somewhere; the sample as a whole holds those more often. Unmarked numbers belong to inactive results. Activity calls are given as the source filed them. Cut-off read from the data, not from the text of the source: active = growth inhibition above about 70%; inactive = the rest.

Assay: NCI Yeast Anticancer Drug Screen. Data for the rad50 strain (AID 155);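 note: 0% = growth of vehicle-only cultures of the same strain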
Conditions: S. cerevisiae rad50 strain growth inhibition; at 50.0 µM; stronger effect = higher value
Method in brief: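 Yeast carrying a defined DNA repair defect were exposed to test compounds, and growth was compared with vehicle-treated controls to give percent inhibition.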
In the case of `O=C(NCCNc1ccccc1)C12CC3CC(CC(C3)C1)C2`, the growth inhibition is reported as -4.2%.
`COc1ccc2c(c1)OCCN(C)OC2c1ccccc1` (stereo not given) gave a growth inhibition of -7.65%.
Compound `CN=C(NN)NS(=O)(=O)c1cc(C)c(Cl)cc1S` has a growth inhibition of -12.6%.
`COC(=O)[C@H](Cc1ccc(OC(C)(C)C)cc1)N[C@H](C)C(=O)N[C@@H](Cc1ccccc1)C(=O)OCc1ccccc1` showed a growth inhibition of 35.5%.
`O=C(O)c1ccccc1C(=O)Cc1ccccc1` gave a growth inhibition of -14.7%.
Compound `Oc1ccc2cccc(O)c2c1` has a growth inhibition of -17.6%.
For `O=C(Cc1ccccc1)c1ccc(N2CCOCC2)cc1`, the growth inhibition was 21.5%.
With `NCC(=O)Nc1ccc(Cl)cc1C(=O)c1ccc[nH]1` the growth inhibition was 1.4%.
`CS(=O)(=O)C(CCC(=O)C(c1ccccc1)c1ccccc1)C(=O)c1ccccc1` (stereo not given) gave a growth inhibition of -7.7%.
With `COC(=O)C1CC(=O)CCC1c1ccccc1` (stereo not given) the growth inhibition was 1.5%.
Work on `CCCCCCCCCCCCCCCCc1ccc(CCCC(=O)O)cc1` yielded a growth inhibition of -20.8%.
In the case of `c1ccc2c(CN3CCN(Cc4c[nH]c5ccccc45)CC3)c[nH]c2c1`, the growth inhibition is reported as 17.1%.
`Cc1cc(=O)n(Cc2ccco2)c(=S)[nH]1` gave a growth inhibition of 25.1%.
`CC(=O)Oc1ccc(OC(C)=O)c(C(=O)O)c1` gave a growth inhibition of 15.1%.
`O=C(O)CS/C(=N\S(=O)(=O)c1ccccc1)Nc1cccc(Cl)c1` gave a growth inhibition of -2.85%.
Compound `O=C(NCc1ccccn1)c1ccccc1` has a growth inhibition of 17.5%.
For `CCC(Cc1cnc2nc(N)nc(N)c2n1)c1ccc(C(=O)NC(CCC(=O)O)C(=O)O)cc1` (stereo not given), the growth inhibition was -9.3%.
Work on `NC(C(=O)O)c1ccccc1` (stereo not given) yielded a growth inhibition of -0.85%.
In the case of `CCOc1ccccc1C(=O)Oc1ccc(C)cc1`, the growth inhibition is reported as -4.6%.
Work on `COC(=O)C1=C(O)/C(=C\c2ccccc2)NC1=O` yielded a growth inhibition of 9.35%.
In the case of `O=C(CN1CCN(Cc2ccccc2)CC1)N1CCCn2c1nc1ccccc1c2=O`, the growth inhibition is reported as -18.1%.
`CCc1ccc(C(O)C(=O)O)cc1` (stereo not given) gave a growth inhibition of 4.6%.
For `CSc1nc2c(nc(N)n2C2OC(CO)C(O)C(O)C2O)c(=O)[nH]1` (stereo not given), the growth inhibition was -13.7%.
Compound `O=C(O)c1cscn1.O=C(O)c1cscn1.[I][Pt][I]` has a growth inhibition of 5.75%.
In the case of `CCOC(=O)NN(C(=O)OCC)C(C(=O)C1CCCCC1)N(NC(=O)OCC)C(=O)OCC`, the growth inhibition is reported as 21.4%.
In the case of `c1ccc(N=C(Nc2ccccc2)N2CCCC2)cc1`, the growth inhibition is reported as -33.2%.
Compound `Nc1nc(C(F)(F)F)nc(N)c1N` has a growth inhibition of 7.6%.
With `O=C(CCCCc1ccccc1)NO` the growth inhibition was 25.4%.
`CCCC(C)OS(=O)(=O)c1ccc(C)cc1` (stereo not given) showed a growth inhibition of 13%.
Work on `CC(C)(N)COCOCC(C)(C)N` yielded a growth inhibition of 6.8%.
With `CN1CCC(CNc2ccccc2)CC1` the growth inhibition was 3.6%.
Work on `NC(=S)n1nc(-c2ccccc2)c(N=Nc2cccc([N+](=O)[O-])c2)c1-c1ccccc1` yielded a growth inhibition of 32.9%.
Work on `CCC1(CC)NC(=S)NC1=S` yielded a growth inhibition of 24.5%.
In the case of `CCOC1C=CCCO1` (stereo not given), the growth inhibition is reported as 20%.
For `COc1cc2c(c3c1/c(=N\N=c1/c4ccccc4n(C)c4c5c(cc(OC)c14)OC(C)(C)C=C5)c1ccccc1n3C)C=CC(C)(C)O2`, the growth inhibition was 70% (active).
With `Cn1nc2c(c1-c1ccncc1)CCc1ccccc1-2` the growth inhibition was 3.9%.
`CCOC(=O)/C=C/c1ccc([N+](=O)[O-])cc1` gave a growth inhibition of 23.6%.
With `CCCCCCCCCCCCCC(=O)OCC1OC(n2cc(F)c(=O)[nH]c2=O)C(N)C(OC(=O)CCCCCCCCCCCCC)C1O` (stereo not given) the growth inhibition was 27.4%.
For `CCNC(=O)CCC(NS(=O)(=O)c1ccc(NC(=O)c2ccc(Cl)cc2)cc1)C(=O)O` (stereo not given), the growth inhibition was 0.8%.
For `CC1CP(=O)(Cc2ccccc2)C(C)(c2ccccc2)C1=O` (stereo not given), the growth inhibition was -18.4%.
